The campaign covered roughly 5,500 compounds. About 2,000 (36%) were called active. About 18% were inconclusive and are not listed. This is one part of the list. Unmarked numbers belong to inactive results. Cut-off read from the data, not from the text of the source: active = normalized growth mostly below about 0.91 (no sharp cut-off); inconclusive = no clear call, values can overlap the other calls; inactive = mostly above about 0.92.
Assay: chemical genetic growth profiling, strain panel (AID 1159580);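 note: tested at 20 µM; growth read once vehicle control cultures reached saturation at 30 °C; 1 = growth at the plate median or of vehicle wells; lower values mean less growth of the strain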
Details: S. cerevisiae deletion strains, growth OD

O=[N+]([O-])c1cc(C(F)(F)F)ccc1-n1ccc(-c2cccs2)n1
normalized growth (locus YAR019C, strain CDC15, stronger effect = lower value): 0.953
normalized growth (locus YBL105C, strain PKC1, stronger effect = lower value): 0.952
normalized growth (locus YBR135W, strain CKS1, stronger effect = lower value): 0.948
normalized growth (locus YBR136W, strain MEC1, stronger effect = lower value): 0.954
normalized growth (locus YBR160W, strain CDC28, stronger effect = lower value): 0.956
normalized growth (locus YDL017W, strain CDC7, stronger effect = lower value): 0.955
normalized growth (locus YDL028C, strain MPS1, stronger effect = lower value): 0.958
normalized growth (locus YDL101C, strain DUN1, stronger effect = lower value): 0.959
normalized growth (locus YDL108W, strain KIN28, stronger effect = lower value): 0.951
normalized growth (locus YDL132W, strain cdc53, stronger effect = lower value): 0.96
normalized growth (locus YDL214C, strain PRR2, stronger effect = lower value): 0.88
normalized growth (locus YDR052C, strain DBF4, stronger effect = lower value): 0.951
normalized growth (locus YDR054C, strain cdc34, stronger effect = lower value): 0.95
normalized growth (locus YDR226W, strain ADK1, stronger effect = lower value): 0.952
normalized growth (locus YDR477W, strain SNF1, stronger effect = lower value): 0.879
normalized growth (locus YER123W, strain YCK3, stronger effect = lower value): 0.846
normalized growth (locus YER133W, strain GLC7, stronger effect = lower value): 0.846
normalized growth (locus YFL009W, strain cdc4, stronger effect = lower value): 0.952
normalized growth (locus YFL029C, strain CAK1, stronger effect = lower value): 0.952
normalized growth (locus YFR003C, strain YPI1, stronger effect = lower value): 0.951
normalized growth (locus YFR019W, strain FAB1, stronger effect = lower value): 0.945
normalized growth (locus YFR028C, strain CDC14, stronger effect = lower value): 0.952
normalized growth (locus YGR040W, strain KSS1, stronger effect = lower value): 0.882
normalized growth (locus YGR052W, strain FMP48, stronger effect = lower value): 0.933
normalized growth (locus YGR092W, strain DBF2, stronger effect = lower value): 0.754
normalized growth (locus YHR030C, strain SLT2, stronger effect = lower value): 0.76 (active)
normalized growth (locus YHR079C, strain IRE1, stronger effect = lower value): 0.87
normalized growth (locus YHR082C, strain KSP1, stronger effect = lower value): 0.968
normalized growth (locus YHR205W, strain SCH9, stronger effect = lower value): 0.913
normalized growth (locus YIL147C, strain SLN1, stronger effect = lower value): 0.957
normalized growth (locus YJL095W, strain BCK1, stronger effect = lower value): 0.863
normalized growth (locus YJL128C, strain PBS2, stronger effect = lower value): 0.897
normalized growth (locus YJL157C, strain FAR1, stronger effect = lower value): 0.84
normalized growth (locus YJR016C, strain ILV3, stronger effect = lower value): 0.958
normalized growth (locus YJR066W, strain TOR1 (second series), stronger effect = lower value): 0.839
normalized growth (locus YJR066W, strain TOR1, stronger effect = lower value): 0.889
normalized growth (locus YKL048C, strain ELM1, stronger effect = lower value): 0.914
normalized growth (locus YKL067W, strain YNK1, stronger effect = lower value): 0.88
normalized growth (locus YKL101W, strain HSL1, stronger effect = lower value): 0.875
normalized growth (locus YKL193C, strain SDS22, stronger effect = lower value): 0.957
normalized growth (locus YKL203C, strain TOR2, stronger effect = lower value): 0.919
normalized growth (locus YLR113W, strain HOG1, stronger effect = lower value): 0.789 (active)
normalized growth (locus YLR133W, strain CKI1, stronger effect = lower value): 0.88
normalized growth (locus YLR403W, strain SFP1, stronger effect = lower value): 0.804
normalized growth (locus YML070W, strain DAK1, stronger effect = lower value): 0.87
normalized growth (locus YMR001C, strain CDC5, stronger effect = lower value): 0.947
normalized growth (locus YMR205C, strain PFK2 (second series), stronger effect = lower value): 0.896
normalized growth (locus YMR277W, strain FCP1, stronger effect = lower value): 0.958
normalized growth (locus YNL006W, strain LST8, stronger effect = lower value): 0.956
normalized growth (locus YNL020C, strain ARK1, stronger effect = lower value): 0.861
normalized growth (locus YNL161W, strain CBK1, stronger effect = lower value): 0.949
normalized growth (locus YNL183C, strain NPR1, stronger effect = lower value): 0.92
normalized growth (locus YNL207W, strain RIO2, stronger effect = lower value): 0.947
normalized growth (locus YNL222W, strain SSU72, stronger effect = lower value): 0.965
normalized growth (locus YNL307C, strain MCK1 (second series), stronger effect = lower value): 0.862
normalized growth (locus YOL078W, strain AVO1, stronger effect = lower value): 0.952
normalized growth (locus YOL136C, strain PFK27, stronger effect = lower value): 0.883
normalized growth (locus YOR061W, strain CKA2, stronger effect = lower value): 0.827
normalized growth (locus YOR119C, strain RIO1, stronger effect = lower value): 0.932
normalized growth (locus YOR231W, strain MKK1, stronger effect = lower value): 0.886
normalized growth (locus YOR329C, strain SCD5, stronger effect = lower value): 0.947
normalized growth (locus YPL031C, strain PHO85, stronger effect = lower value): 0.872
normalized growth (locus YPL153C, strain RAD53, stronger effect = lower value): 0.92
normalized growth (locus YPL204W, strain HRR25, stronger effect = lower value): 0.885
normalized growth (locus YPL209C, strain IPL1, stronger effect = lower value): 0.959
normalized growth (locus YPL256C, strain CLN2, stronger effect = lower value): 0.864
normalized growth (locus YPR025C, strain CCL1, stronger effect = lower value): 0.95
normalized growth (locus YPR106W, strain ISR1, stronger effect = lower value): 0.954
normalized growth (locus YPR111W, strain DBF20, stronger effect = lower value): 0.936
normalized growth (strain NNK1, stronger effect = lower value): 0.926
normalized growth (strain TSCII, stronger effect = lower value): 0.955
